In PubChem BioAssay (EPA / NIEHS):
Inconclusive results are not listed. Calls of active or inactive are those of the source. How the source made its calls: active means hit-call score of the fitted dose curve at least 0.9, where 1 is the maximum; inconclusive means response in the unintended direction; inactive means score below 0.9.

Read-out: ABC Transporter (ABCB11), ABCB11 (gene 8647)
Experiment: CLD_ABCB11_48hr: CellzDirect (CLD) Gene Expression Assay for ABC Transporter (ABCB11) at 48 hours (AID 2283697)
Description: CLD_48hr is a cell-based, multiplexed-readout assay that uses hepatocyte, a human liver primary cell, with measurements taken at 48 hours after chemical dosing in a 96-well plate.CLD_ABCB11_48hr is one of 16 assay component(s) measured or calculated from the CLD_48hr assay. It is designed to make measurements of mRNA induction, a form of inducible reporter, as detected with chemiluminescence signals by Quantitative Nuclease Protection Assay (qNPA) technology.Data from the assay component CLD_ABCB11_48hr was analyzed at the endpoint, CLD_ABCB11_48hr, in the positive analysis fitting direction relative to DMSO as the negative control and baseline of activity. Using a type of inducible reporter, gain-of-signal activity can be used to understand changes in the reporter gene as they relate to the gene ABCB11. Furthermore, this assay endpoint can be referred to as a primary readout. To generalize the intended target to other relatable targets, this assay endpoint is annotated to the transporter intended target family, where subfamily is ABC transporter.
Human hepatocyte cultures were treated daily for two consecutive days with fresh dosing solutions containing appropriate concentrations of the 320 ToxCast chemicals (chemical identities were blinded to CellzDirect and other ToxCast collaborators), vehicle control (0.2% DMSO), and positive control inducers as summarized in Table 1. Due to the large number of treatment groups and chemicals examined, the ToxCast chemicals were divided into two groups (spanning two independent cultures of hepatocytes from separate donor preparations (Hu778: ToxCast plates 1 and 2; Hu776: ToxCast plates 3 and 4). Each preparation of human hepatocyte cultures was treated with respective vehicle control, medium only control, set of six positive controls/reference chemicals for the five hepatic receptor pathways, and a subset of eight of the ToxCast chemicals (indoxacarb, pyrithiobac-sodium, norflurazon, cyhalofop-butyl, methomyl, thiram, acetochlor, and propiconazole). These replicate data, coupled with internal replicates designed within the blinded ToxCast chemical library, provided additional data to evaluate interindividual differences between hepatocyte preparations and their potential impact on chemical profiles.Cell morphology and integrity were evaluated using phase-contrast microscopy as an indicator of hepatocyte cell health (Tyson & Green, 1987). Cultures for each treatment group (i.e., media, vehicle [0.2% DMSO], positive control inducers [multiple concentrations], and the ToxCast chemicals [multiple concentrations]) were observed and cell morphology was assessed relative to vehicle control cultures at each harvest time point (0, 6, 24, or 48 h). […] Images were evaluated at the conclusion of the study to assess changes in cell integrity and account for the effects of chemical exposure on uncharacteristic changes in concentration-dependent gene expression profiles. The results from these determinations of apparent cytotoxicity were annotated (yes/no) alongside the corresponding qNPA data for reference.At the conclusion of each treatment period, hepatocyte cultures (96-well) were washed with 1 volume of HBSS, lysed by addition of 25 ul ArrayPlate lysis buffer (HTG, Tucson, AZ), and 70 ul/well of Denaturation Oil, denatured by incubation at 95C for 10 min, and frozen at approximately -70C until analysis by nuclease protection assay (qNPA) (Roberts et al., 2007). For qNPA analysis, cell lysates were thawed at 50C for approximately 30 min, qNPA probes were added, and samples were incubated at 95C for 10 min to begin the detection process by denaturing the target RNA, dissociating the duplexes and secondary structure hybridization. At the conclusion of the hybridization period, S1 nuclease reagent was added to each sample to digest all nonprotected nucleotides at 50C for 60-90 min. […]

Compound	outcome	AC50
COC(=O)C(C)Oc1ccc(Oc2ccc(Cl)cc2Cl)cc1 (stereo unspecified)	inactive	–
COc1nc(C)nc(NC(=O)NS(=O)(=O)c2ccccc2Cl)n1	inactive	–
CCON=C(CC)C1=C(O)CC(c2c(C)cc(C)cc2C)CC1=O (stereo unspecified)	inactive	–
COC(=O)c1ccccc1C(=O)OC	inactive	–
CC(C)(C)c1ccc(CSc2cnn(C(C)(C)C)c(=O)c2Cl)cc1	inactive	–
CCc1nn(C)c(C(=O)NCc2ccc(C(C)(C)C)cc2)c1Cl	–	37 µM (active)
CS/C(C)=N/OC(=O)N(C)SN(C)C(=O)O/N=C(\C)SC	inactive	–
CN(C)C(=S)SSC(=S)N(C)C	inactive	–
O=C(O)c1nc(Cl)ccc1Cl	–	6.55 µM (active)
Oc1ccccc1-c1ccccc1	inactive	–
COc1nc(NC(C)C)nc(NC(C)C)n1	inactive	–
COC(=O)N(OC)c1ccccc1COc1ccn(-c2ccc(Cl)cc2)n1	–	35.7 µM (active)
C#CCOS(=O)OC1CCCCC1Oc1ccc(C(C)(C)C)cc1 (stereo unspecified)	inactive	–
COc1nc(C)nc(NC(=O)NS(=O)(=O)c2ccccc2CCC(F)(F)F)n1	inactive	–
Cc1c(F)c(F)c(COC(=O)C2C(/C=C(\Cl)C(F)(F)F)C2(C)C)c(F)c1F (stereo unspecified)	inactive	–
COC(=O)C=C(C)OP(=O)(OC)OC	inactive	–
